Measured values reported in PubChem BioAssay AID757 (NMMLSC, 2007).
Among all 190,000 compounds or so, about 520 (0.27%) were called active. About 2% were inconclusive and are not listed. For the sample, actives were picked, then their nearest neighbours and some compounds at random. Values without a mark were called inactive.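 The calls were made as follows: active = GTP binding activity at least 20 points away from the 100% control level, either lower or higher; inconclusive = compound flagged as likely green fluorescent, judged across all proteins; inactive = the rest.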

The compounds below were run against Ras-related C3 botulinum toxin substrate 1 (Homo sapiens) (UniProt P63000) (assay: compounds altering fluorescent GTP loading on wildtype Rac1 – biochemical, GST-Rac1 beads, flow cytometry, multiplex, primary screen (AID 757)). Conditions: at 10 µM, actives lie on both sides, 0 = cold GTP competed, 100 = untreated.
`O=C(Nc1ccccc1)N1CCN(C(=O)Nc2ccccc2)CC1` gave a GTP binding activity (% of control) of 94%.
`O=C(c1ccc(N2CCOCC2)c([N+](=O)[O-])c1)N1CCN(S(=O)(=O)c2cccs2)CC1` showed a GTP binding activity (% of control) of 96%.
For `O=S(=O)(NCc1ccccc1)c1ccc(S(=O)(=O)N2CCCC2)cc1`, the GTP binding activity (% of control) was 102%.
In the case of `Cc1nc(-c2ccccc2)sc1C(=O)/C=C/N(C)C`, the GTP binding activity (% of control) is reported as 96%.
In the case of `CCOc1ccc(CN2CCN(Cc3ccon3)CC2CCO)cc1` (centres undefined), the GTP binding activity (% of control) is reported as 99%.
Compound `CNC(=S)Nc1ccc([N+](=O)[O-])cc1` has a GTP binding activity (% of control) of 101%.
In the case of `Nc1[nH]c(=S)nc2nc(-c3ccccc3)c(-c3ccccc3)nc12`, the GTP binding activity (% of control) is reported as 79% (active).
Compound `CN(Cc1ccccn1)Cc1nc(-c2ccc(Cl)cc2)no1` has a GTP binding activity (% of control) of 101%.
`CC(=O)c1c(C)[nH]c(C(=O)Nc2cc(S(=O)(=O)N(C)C)ccc2C)c1C` gave a GTP binding activity (% of control) of 97%.
`O=C(OCC(=O)c1cccs1)c1ccc([N+](=O)[O-])o1` showed a GTP binding activity (% of control) of 99%.
In the case of `O=C(N1CCCCC1)N1CCN(C(=O)N2CCCCC2)CC1`, the GTP binding activity (% of control) is reported as 98%.
Compound `COc1cccc(-c2ccc(SCC(=O)N3CCN(c4ccccc4)CC3)nn2)c1` has a GTP binding activity (% of control) of 92%.
`O=C(NCCCn1ccnc1)C(=O)c1cn(CC(=O)N2CCCCCC2)c2ccccc12` showed a GTP binding activity (% of control) of 100%.
Work on `O=C(Nc1ccccc1C(=O)N1CCOCC1)c1ccc(Cl)cc1` yielded a GTP binding activity (% of control) of 98%.
`CCCSc1nc2[nH]ncc2c(=O)[nH]1` showed a GTP binding activity (% of control) of 100%.
`COc1ccccc1-c1noc(CSc2nc(C)cc(=O)[nH]2)n1` was tested, and the GTP binding activity (% of control) was 93%.
`O=[N+]([O-])c1cccc(Nc2c3ccccc3nc3ccccc23)c1` showed a GTP binding activity (% of control) of 93%.
Compound `O=C(O)CC(SCC(=O)Nc1ccc(Br)cc1)C(=O)O` (centres undefined) has a GTP binding activity (% of control) of 96%.
`CC(C)NC(=O)c1ccc(Cl)cc1Cl` was tested, and the GTP binding activity (% of control) was 103%.
Work on `COc1cc2c(cc1OC)CC1(CCCCC1)N=C2` yielded a GTP binding activity (% of control) of 102%.
`CC1=C(C(=O)N(C)C)C(c2ccccc2OC(F)F)NC(=O)N1` (centres undefined) was tested, and the GTP binding activity (% of control) was 101%.
With `Oc1ccccc1N1CCN(C(=S)NCc2ccccc2)CC1` the GTP binding activity (% of control) was 103%.
Work on `CCc1nc(C)cn1S(=O)(=O)c1cc([N+](=O)[O-])ccc1Cl` yielded a GTP binding activity (% of control) of 96%.
`C/C(=N\OC(=O)c1ccccc1)c1c(C)nc2cc(C)ccn12` showed a GTP binding activity (% of control) of 85%.
`O=C(CC1CCCCC1)NCc1ccc(F)cc1` was tested, and the GTP binding activity (% of control) was 100%.
`Cc1ccc(NC(=O)CSc2nnc(CNC(=O)c3ccccc3F)o2)cc1` showed a GTP binding activity (% of control) of 92%.
Compound `CCCCCN1CC(O)=C(c2ccccc2)C1=N` has a GTP binding activity (% of control) of 104%.
For `CC(=O)c1cc(C#N)c(N2CCCCC2)nc1C`, the GTP binding activity (% of control) was 97%.
`COc1ccc(Br)cc1/C=N/Nc1ccc(Cl)c(C(=O)O)c1` showed a GTP binding activity (% of control) of 93%.
For `CCOC(=O)CSC1=N/C(=C/c2ccc(-n3cncn3)cc2)C(=O)N1C(C)=O`, the GTP binding activity (% of control) was 96%.
With `CCOc1ccc(S(=O)(=O)Nc2nccs2)cc1` the GTP binding activity (% of control) was 94%.
For `CC(=O)c1ccc(-c2nnc(CCC(=O)N(C)Cc3cnc4ccccn34)o2)s1`, the GTP binding activity (% of control) was 92%.
For `CN(c1ccc(OCC(=O)OCC(=O)Nc2cccc([N+](=O)[O-])c2)cc1)S(=O)(=O)c1ccc(F)cc1`, the GTP binding activity (% of control) was 101%.
`CS(=O)(=O)N(CC(=O)N1CCCC1)Cc1ccccc1` gave a GTP binding activity (% of control) of 106%.
`O=C(/C=C/c1ccc(Cl)c([N+](=O)[O-])c1)c1cccnc1` was tested, and the GTP binding activity (% of control) was 78% (active).
In the case of `O=C(O)/C=C/c1cn(Cc2ccccc2)nc1-c1cccs1`, the GTP binding activity (% of control) is reported as 157% [activator] (active).
With `CN(C(=O)COc1ncnc2c1cnn2-c1ccccc1)C1CCCCC1` the GTP binding activity (% of control) was 102%.
In the case of `CCN(CCCNC(=O)CCn1c(=O)[nH]c2ccsc2c1=O)c1ccccc1`, the GTP binding activity (% of control) is reported as 99%.
For `O=C(Nn1cnc2ccccc2c1=O)c1ccc([N+](=O)[O-])cc1Cl`, the GTP binding activity (% of control) was 96%.
In the case of `COc1ccc2ccccc2c1CNc1nnnn1C`, the GTP binding activity (% of control) is reported as 93%.
Work on `CCOC(=O)c1ccc(NNC(C)=O)c([N+](=O)[O-])c1` yielded a GTP binding activity (% of control) of 99%.
In the case of `COc1ccc(S(=O)(=O)N2CCOCC2)cc1C(=O)Nc1nc2ccccc2s1`, the GTP binding activity (% of control) is reported as 75% (active).
Work on `O=C(O)/C=C/c1cn(-c2ccccc2)nc1-c1cccs1` yielded a GTP binding activity (% of control) of 94%.
With `O=C(/C=C/c1ccccc1Cl)Nc1ccc(S(=O)(=O)Nc2ncccn2)cc1` the GTP binding activity (% of control) was 100%.
`COC(=O)CC1=NN(c2ccccc2)C(=O)C1` showed a GTP binding activity (% of control) of 101%.
`CCN(CC(=O)NCc1cccs1)C(=O)c1ccccc1F` gave a GTP binding activity (% of control) of 98%.
For `CCOC(=O)c1sc2nc(C)nc(Nc3ccc(OC)c(OC)c3)c2c1C`, the GTP binding activity (% of control) was 89%.
For `COc1ccc(CC(NC(C)=O)C(=O)NC2CCN(C(=O)C3CC3)CC2)cc1OC` (centres undefined), the GTP binding activity (% of control) was 101%.
With `O=C(Nc1cccnc1)c1ccc(Cl)c([N+](=O)[O-])c1` the GTP binding activity (% of control) was 98%.
With `CSc1nsc(SC)c1NC(=O)OC1CCCCC1` the GTP binding activity (% of control) was 30% (active).
With `O=C(NCCCN1CCOCC1)c1ccc(N2CCCC2)c([N+](=O)[O-])c1` the GTP binding activity (% of control) was 99%.
In the case of `COc1cccc(OCCCN2CCCCCC2)c1`, the GTP binding activity (% of control) is reported as 95%.
`Oc1ccccc1C=NC1CCCCC1N=Cc1ccccc1O` (centres undefined) showed a GTP binding activity (% of control) of 100%.
With `CCCCCN1CC(O)=C(c2nc(-c3ccc(Cl)cc3)cs2)C1=N` the GTP binding activity (% of control) was 135% [activator] (active).
`Cc1c(NC(=S)NC(=O)CCc2ccccc2)c(=O)n(-c2ccccc2)n1C` was tested, and the GTP binding activity (% of control) was 101%.
Compound `COC(=O)C1=C(C)NC(=O)/C1=C/c1ccc(CNS(=O)(=O)c2ccc(C)cc2)o1` has a GTP binding activity (% of control) of 100%.
`COc1cccc(CNC(=O)CCC2CCCN(C(=O)c3cc(C)[nH]n3)C2)c1` (centres undefined) was tested, and the GTP binding activity (% of control) was 100%.
With `Cc1cc(C)cc(NC(=O)CSc2ccccc2)c1` the GTP binding activity (% of control) was 95%.
Work on `COCCn1c(C)cc(C(=O)CSc2nc3ccccc3c(=O)n2C(C)COC)c1C` (centres undefined) yielded a GTP binding activity (% of control) of 97%.
`CN(C)CCN=c1cc(-c2ccccc2)oc2ccc(Cl)cc12` gave a GTP binding activity (% of control) of 102%.
In the case of `O=C(NCC(=O)N(CC1CCCO1)C(C(=O)NC1CCCCC1)c1ccccc1)c1ccco1` (centres undefined), the GTP binding activity (% of control) is reported as 103%.
`COCCN(CCOC)C(=S)Nc1ccccc1Cl` showed a GTP binding activity (% of control) of 95%.
Work on `O=C(NCCCN1CCOCC1)c1ccc([N+](=O)[O-])cc1[N+](=O)[O-]` yielded a GTP binding activity (% of control) of 102%.
`CC(Oc1ccc(Br)cc1Br)C(=O)NC1CCCC1` (centres undefined) was tested, and the GTP binding activity (% of control) was 96%.
